# The whole screen tested about 340,000 compounds, of which about 12,000 (3.5%) were called active. Inconclusive results (about 18%) are left out. The list comes from a sample in which actives are over-represented; it also holds similar structures and randomly drawn compounds. Unmarked numbers belong to inactive results. Calls come from the whole dose curve; as a rule, active = well fitted inhibition curve with a large enough effect; inconclusive = small, poorly fitted or top-dose-only effect, or another doubt; inactive = no such curve, though single readings can be large or run the other way.
# Experiment: qHTS Assay for Inhibitors of Hepatitis C Virus (HCV)
# Conditions: Huh7.5.1 HCVcc-Cre infection, luciferase reporter, 44 h; series mostly up to 41.8 µM; activity change, negative = inhibition: at the top concentration
# Text: Hepatitis C virus (HCV) infects about 200 million people in the world. Many infected people progress to chronic liver disease including cirrhosis with a risk of developing liver cancer. To date, there is no effective vaccine for hepatitis C. Current therapy based on interferon is only effective in about half of the patients and is associated with significant adverse effects. The fraction of people with HCV who can complete a successful treatment is estimated to be no more than 10 percent. Recent development of direct-acting antivirals against HCV, such as protease and polymerase inhibitors, is promising but still requires combination with peginterferon and ribavirin for maximal efficacy. In addition, these agents are associated with high rate of resistance and many have significant side effects. Due to the lack of a culture system for infectious HCV, the search for new HCV drugs has been greatly hampered. […] High-throughput screening (HTS) with an infectious HCV system would cover the complete spectrum of potentially druggable targets in all stages of HCV lifecycle, and would have more biological relevance than other cell-based assays. Moreover, targeting several key processes in the viral life cycle may not only increase antiviral efficacy; more importantly, it may also reduce the capacity of the virus to develop resistance to the compound. The goal of this project is to identify novel HCV inhibitors as new therapies for hepatitis C, using a highly sensitive and specific assay platform which is based on a HCV infectious cell culture system established in the laboratory and adapted for high-throughput HCV drug screen. NIH Chemical Genomics Center [NCGC] NIH Molecular Libraries Probe Centers Network [MLPCN] MLPCN Grant: MH095511 Assay Submitter (PI): Jake Liang, NIDDK
# The assay will start with plating 1,000 cells/well in 3 µL volume and culture for 4 h. Then 23 nL of compounds from the library collection will be added to each well, followed by adding 2.5 µL of HCVcc-Cre virus (~ 0.5 moi) and further cultured for 44 h before the luciferase assay. A volume of 4.5 µL luciferase substrates will be added to each well and the plates will be incubated at room temperature for 15 min. and then read for 15 sec. for the luciferase activity
# % is set by controls: 0 for no effect and ±100 for the full control effect.
SMILES,"activity change, negative = inhibition",Potency
O=C(CSc1nnnn1-c1ccccc1)NCc1ccco1,-12.8%,–
O=C(CCNS(=O)(=O)c1ccccc1C(F)(F)F)Nc1ccncc1,8.22%,–
Cc1ccc(C)c(N2CCN(C(=O)CCCCCn3c(=S)[nH]c4ccc(N5CCOCC5)cc4c3=O)CC2)c1,–,2.82 µM (active)
CCOc1ccc(NC(=O)c2ccc(NC(=O)CN3C(=O)C(=O)N(CC(C)C)C3=O)cc2)cc1,-8.34%,–
CCOC(=O)CNC(=O)CSc1nnc(COc2ccc(Cl)cc2)n1CC,15.3%,–
Cc1cccc(NC(=O)c2cccnc2Cl)n1,-2.06%,–
CC(C=Cc1ccccc1)=NNS(=O)(=O)c1ccc([N+](=O)[O-])cc1,-8.84%,–
COc1cc(Cl)c(C)cc1NC(=O)CSc1nnc(CN2CCCC2)o1,9.24%,–
CC(CN1CCCCC1)OC(=O)c1ccccc1Cl (stereo unspecified),5.79%,–
COc1cc(/C=C/C(=O)OCC(=O)NC2CC2)cc(OC)c1OC,-13.3%,–
CC(=O)c1sc(NC(=O)CCCOc2ccccc2C)nc1C,-14.9%,–
O=C(NN=CC=Cc1ccccc1)C(O)C(O)C(=O)NN=CC=Cc1ccccc1 (stereo unspecified),14.2%,–
Cc1ccc2nc(C)cc(N/N=C/c3ccc(F)cc3)c2c1,-29.3%,–
CCN(C(=O)CSc1ncnc2c1cnn2-c1ccccc1)C1CCS(=O)(=O)C1 (stereo unspecified),-22.6%,–
CCCc1nnc(SCC(=O)Nc2ccc(C(=O)OCC)cc2)o1,10.9%,–
O=C1/C(=C/c2ccc(F)cc2)SC(=S)N1CCCC(=O)N1CCCCC1CCO (stereo unspecified),–,11.2 µM (active)
O=C(CNC(=O)c1n[nH]c2ccccc12)Nc1cc(Cl)ccc1Cl,3.28%,–
CCOc1ccc(S(=O)(=O)Nc2ccc(C(=O)NCCCN3CCCC3=O)cc2)cc1,-0.358%,–
COC(=O)Cc1ccc(OCC(=O)NC2CCCC2)cc1,4.31%,–
CC(=O)N1c2ccc(S(=O)(=O)N3CCCC(C(=O)Nc4cccc(F)c4)C3)cc2CC1C (stereo unspecified),–,11.2 µM (active)
CC(Nc1nc(C(F)(F)F)nc2ccccc12)c1cccs1 (stereo unspecified),–,10 µM (active)
O=C1CN(C(=O)COC(=O)/C=C/c2ccc(F)cc2)c2ccccc2N1,3.6%,–
Cc1ccc(SCC(=O)Nc2nncs2)cc1,-2.67%,–
COc1ccc2nc3n(c(=O)c2c1)-c1cc(C)ccc1C(=O)NC3Cc1ccc(O)cc1 (stereo unspecified),15.7%,–
CN(c1cccc(NC(=O)Nc2ccc(Cl)cc2)c1)S(C)(=O)=O,–,10 µM (active)
O=C(NCc1ccccc1)C1=C[C@@H](c2ccccc2)C[C@@H](OCCCCO)O1,6.06%,–

SMILES,"activity change, negative = inhibition",Potency
Cc1c(Cl)c([N+](=O)[O-])nn1Cc1ccc(C(=O)N/N=C\c2cc(Cl)ccc2O)o1,–,12.6 µM (active)
S=C(NCC1CCCO1)N1CCN(c2ccc(Cl)c(Cl)c2)CC1 (stereo unspecified),–,10 µM (active)
CC(NC(=O)CSc1nc2c(cc1C#N)CN(C)CC2)c1ccccc1 (stereo unspecified),-20.5%,–
O=C(COC(=O)CCOc1ccccc1)Nc1cc(S(=O)(=O)N2CCCCC2)ccc1Cl,22.5%,–
CC1(C)N=C(N)NC(Nc2ccc(Cl)cc2)=N1,8.79%,–
Nc1cc(N)nc(SCC(=O)Nc2cccc(S(=O)(=O)N3CCCCC3)c2)n1,0.0012%,–
O=S(=O)(Nc1cc(Cl)ccc1N1CCOCC1)c1ccccc1Cl,-5.1%,–
Cc1c(C(=O)Nc2ccccn2)oc2ccc(Br)cc12,-2.03%,–
Cc1ccc(S(=O)(=O)N(C)C)cc1NC(=O)C1Cc2ccccc2CN1C(=O)c1ccco1 (stereo unspecified),6.19%,–
CN(C)S(=O)(=O)c1cccc(NC(=O)Cc2ccsc2)c1,-5.68%,–
CCOC(=O)N1CCN(C(c2cccnc2)c2ccc3cccnc3c2O)CC1 (stereo unspecified),-17.6%,–
Fc1ccc2[nH]c3c(N4CCN(Cc5ccc6c(c5)OCO6)CC4)ncnc3c2c1,–,2.51 µM (active)
Cc1cc2nc(-c3ccc(NC(=O)c4cccnc4)cc3)oc2cc1C,-25.6%,–
CCCCCCC(=O)Nc1nc(C)c(-c2csc(Nc3cc(Cl)ccc3OC)n2)s1,-20.7%,–
Cc1ccc(C(=O)OCC(=O)N2CC(C)CC(C)C2)cc1S(=O)(=O)N1CCCCC1 (stereo unspecified),-4.66%,–
C=CCCC(=O)Nc1nc(C)c(-c2csc(Nc3ccc(Cl)cc3)n2)s1,–,11.2 µM (active)
COc1ccc(CNC(=O)C2(CC3CC(c4ccccc4)=NO3)CCN(C(=O)c3cccc(O)c3)CC2)cc1 (stereo unspecified),-11.6% [at 8.37 µM],–
CCOc1cc(NC(=O)c2ccco2)c(OCC)cc1NC(=O)COc1ccccc1,-15.5%,–
O=C(NNC(=O)C1CCN(c2ncccn2)CC1)c1ccccc1,10.3%,–
COc1ccc(S(=O)(=O)N(CC(=O)N/N=C/c2ccccc2C(=O)O)c2ccccc2OC)cc1,19.8%,–
CC(=O)c1ccc(NC(=O)c2sc3nc4n(c(=O)c3c2C)CCCCC4)cc1,–,11.2 µM (active)
Cc1ccccc1NC(=O)Cn1c(=O)n(CC2CCCO2)c(=O)c2ccccc21 (stereo unspecified),14.2%,–
CSc1ccc(/C=C2\NC(=O)NC2=O)cc1,23%,–
CC(C)N(C(=O)CN1CCN(S(=O)(=O)c2ccc(Br)s2)CC1)C(C)C,8.62%,–
Cc1ccc(NS(=O)(=O)c2ccc(C(=O)NCCCN3CCOCC3)cc2)cc1,7.11%,–

# Reference: PubChem BioAssay AID651820 (National Center for Advancing Translational Sciences (NCATS), 2012)
